This note sets out measurements from PubChem BioAssay AID2147 (National Center for Advancing Translational Sciences (NCATS), 2009).

Where “and” joins values, the source holds several entries; their conditions need not be identical. Identical values can stand only once. The whole screen tested about 230,000 compounds, of which about 3,600 (1.6%) were called active. Another 15% or so got no clear call; they are omitted. The full list was thinned out, with actives kept by preference. Values without a mark were called inactive. The call rests on the fitted dose curve; in most records, active means well fitted inhibition curve with a large enough effect (not every such curve was filed as active); inconclusive means small, poorly fitted or top-dose-only effect, or another doubt; inactive means no such curve, though single readings can be large or run the other way.
Further: nearly all actives have a fitted effect of over 50% in size.
Potency means the concentration at half of the fitted maximal effect.
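Wherever activity change, negative = inhibition is given: 0% = wells with enzyme and -100% = buffer wells without enzyme.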

Sequence of Lysine-specific demethylase 4E (Homo sapiens) (B2RXH2 1-337 limits assumed): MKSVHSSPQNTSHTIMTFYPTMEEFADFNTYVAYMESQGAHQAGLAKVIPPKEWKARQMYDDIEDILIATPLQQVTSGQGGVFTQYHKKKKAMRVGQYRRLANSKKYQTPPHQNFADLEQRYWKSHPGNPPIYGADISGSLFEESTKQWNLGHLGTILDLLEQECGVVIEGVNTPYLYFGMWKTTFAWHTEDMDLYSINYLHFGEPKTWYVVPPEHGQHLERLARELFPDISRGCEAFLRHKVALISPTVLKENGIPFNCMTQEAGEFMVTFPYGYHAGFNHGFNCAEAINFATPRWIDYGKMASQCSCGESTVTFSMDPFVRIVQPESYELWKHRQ

This test has as its target Lysine-specific demethylase 4E (Homo sapiens) (UniProt B2RXH2). In words: qHTS Assay for Inhibitors of Human Jumonji Domain Containing 2E (JMJD2E). Particulars: JMJD2E catalytic domain, FDH-coupled NADH fluorescence (FDH is formaldehyde dehydrogenase); series mostly up to 57.1 µM; activity change, negative = inhibition: at the top concentration.
Consider `CCOC(=O)C1=C(c2ccccc2)NC(=S)NC1c1ccc(Cl)cc1` (stereo not given), for which the “activity change, negative = inhibition” value was -5.72%.

On to `CCCN(C/C=C\I)[C@@H]1CCc2cccc(O)c2C1`, for which the Potency was 28.2 µM (active).

For the compound `NC(=O)C1=C[C@H](c2csc3ccccc23)C[C@H](OCc2ccc(CO)cc2)O1`, the “activity change, negative = inhibition” value was -6.28%.

`O=C(NC1CC1)C1=C[C@H](c2c[nH]c3ccccc23)C[C@H](OCc2ccc(CO)cc2)O1`: the “activity change, negative = inhibition” value is 1.29%.

Regarding `COc1ccc(C(C[N+](=O)[O-])n2nc(C)cc2C)cc1` (stereo not given), the Potency result was “inactive”.

In the case of `CCN1/C(=C/c2ccc3ccc(C)cc3[n+]2CC)Sc2ccccc21`, the “activity change, negative = inhibition” value is -7.04%.

As for `O=C(N/N=C\c1cc(Br)c(Br)o1)C1COc2ccccc2O1` (stereo not given), the “activity change, negative = inhibition” value is -26.6%.

`CC(=O)c1nnn(-c2ccc(Cl)cc2C#N)c1C`: the “activity change, negative = inhibition” value is 2%.

Take `COc1ccc(/C(O)=C2/C(=O)C(=O)N(CCCN(C)C)C2c2ccccc2)cc1OC` (stereo not given): the “activity change, negative = inhibition” value is -12.7%.

As to `Cc1cc(N2CCN(c3ccccc3)CC2)nc(N2CCOCC2)n1`, the “activity change, negative = inhibition” value is 3.11%.

Regarding `CCn1cc(C(=O)NCCCN2CCCCCC2)c(=O)c2cc(S(=O)(=O)N3CCc4ccccc4C3)ccc21`, the Potency was 25.1 µM (active).

With `CC(=O)Nc1ccc(NC(=O)CSc2ncnc3c2cnn3Cc2ccccc2)cc1`, the “activity change, negative = inhibition” value was 0.598%.

`O=C(Nc1ccc(Cl)cc1)Nc1ccc(C(=O)N2CCOCC2)cc1`: the “activity change, negative = inhibition” value is 4.19%.

As to `COC(=O)N(NC(=O)C(O)(C(C)C)C(C)C)c1ccccc1`, the “activity change, negative = inhibition” value was 2.87%.

Consider `Cc1ccccc1OCC(O)CN1CCN(c2ccccn2)CC1` (stereo not given), for which the “activity change, negative = inhibition” value was -7.16%.

With `Cc1cccc(-n2cc(CN3CCN(C(=O)c4ncn[nH]4)CC3)c(-c3cccc(F)c3)n2)c1`, the “activity change, negative = inhibition” value is 8.66%.

With `O=C(NCc1ccco1)O[C@@H]1C(=O)c2cc(Br)ccc2O[C@H]1c1ccc2c(c1)OCO2`, the “activity change, negative = inhibition” value was 17.8%.

For `CCN(CC)CCN1C(=O)C(=O)/C(=C(/O)c2ccc(OC)c(OC)c2)C1c1ccccn1` (stereo not given), the Potency is 22.4 µM (active).

On to `COc1ccc(Cc2nnc(SC)[nH]c2=O)cc1`, for which the “activity change, negative = inhibition” value is 8.09%.

`CC(C)(C)NCC(O)COc1cccc2[nH]c(=O)[nH]c12` (stereo not given): the “activity change, negative = inhibition” value was 0.739%.

In the case of `Cc1cc(=O)[nH]c(S)c1C#N`, the Potency is 28.2 µM (active).

In the case of `Nc1nc(Nc2ccccc2)nc(NCCO)c1[N+](=O)[O-]`, the “activity change, negative = inhibition” value was 0.417%.

With `O=C(N/N=C/c1ccc(O)c(O)c1)C1c2ccccc2Oc2ccccc21`, the Potency is 14.1 µM (active).

For `Oc1ccc2ccccc2c1C=Nc1ccccc1`, the “activity change, negative = inhibition” value is -5.63%.

`CC(C)C[C@@H](CC(=O)N[C@@H](CCC(=O)O)CC(=O)O)NC(=O)[C@@H]1CCCC[C@H]1NC(=O)C[C@@H](NC(=O)C[C@H](CO)NC(=O)[C@@H]1CCCC[C@H]1N)C(C)C`: the “activity change, negative = inhibition” value is 6.67%.

As for `COCCN1C=C2C(=O)C(C)(OC(=O)C3CCCC3)C(=O)C=C2C=C1c1ccsc1` (stereo not given), the Potency is 3.55 µM (active).

Consider `Oc1c(Br)cccc1/C=N/Nc1c(F)c(F)c(F)c(F)c1F`, for which the “activity change, negative = inhibition” value was 0.236%.

Turning to `Cc1ccc(NC(=O)COc2ccc(-n3ccnc3)cc2)cc1Cl`, the “activity change, negative = inhibition” value is 1.53%.

Turning to `Cc1noc(C)c1-c1nc(CSc2ccc(Cl)cc2)no1`, the “activity change, negative = inhibition” value was -5.99%.

Take `Oc1ccc(N=Nc2nccs2)c(O)c1`: the Potency was 8.91 µM (active).

As to `C/C(=C\c1ccco1)CN1CCC(N2CCC(C(=O)N3CCOCC3)CC2)CC1`, the “activity change, negative = inhibition” value was 0.474%.

Turning to `O=S(=O)(Nc1n[nH]c(C(F)(F)F)n1)c1ccccc1`, the “activity change, negative = inhibition” value is -3.67%.

Regarding `Cc1ccc(-c2nc(-c3cccnc3)sc2CC(=O)Nc2ccc(C)c(Cl)c2)cc1`, the Potency was 15.8 µM (active).

As for `CCC(C)c1ccc(O)c(/C=N/O)c1` (stereo not given), the “activity change, negative = inhibition” value was -5.09%.

Consider `Nc1cccc(S(=O)(=O)Nc2ccc(SC(F)F)cc2)c1`, for which the “activity change, negative = inhibition” value was 0.195%.

Take `COCCNC(=O)/C(C#N)=C/c1cccc(OCc2ccccc2)c1`: the “activity change, negative = inhibition” value was -8.01%.

Regarding `Cc1c(CCOC(=O)c2cc([N+](=O)[O-])ccc2Cl)sc[n+]1CCCCS(=O)(=O)[O-]`, the “activity change, negative = inhibition” value is 9.22%.

In the case of `COc1cc(/C=C2/C(=O)NN(c3ccc(F)cc3)C2=O)cc([N+](=O)[O-])c1O`, the “activity change, negative = inhibition” value was -19.9%.

In the case of `Nc1nc(Sc2ncccc2[N+](=O)[O-])n[nH]1`, the “activity change, negative = inhibition” value is 2.63%.

Regarding `CC(C)OCCCNC(=O)c1ccc(C2SCC(=O)N2Cc2ccco2)cc1` (stereo not given), the “activity change, negative = inhibition” value is -12.8%.

Regarding `Oc1cc(O)c2c(c1)OC(c1ccc(O)c(O)c1)C(O)C2` (stereo not given), the Potency is 11.2 µM (active).

In the case of `Cc1nc2cccnc2nc1C`, the “activity change, negative = inhibition” value was 1.81%.

As to `COc1ccc(C2CC(=O)c3c(O)cc(OC4OC(COC5OC(C)C(O)C(O)C5O)C(O)C(O)C4O)cc3O2)cc1O` (stereo not given), the “activity change, negative = inhibition” value is 2.92%.

With `CNCC(O)c1ccc(O)c(O)c1` (stereo not given), the Potency is 20 µM (active) and 14.1 µM (active).

With `O=C(COC(=O)c1ccc(S(=O)(=O)Nc2ccccc2)cc1)NCC1CCCO1` (stereo not given), the “activity change, negative = inhibition” value was 3.36%.

In the case of `CC(C)(C)C(=O)Nc1c(Br)c(C2CC2)nn1-c1ccccc1`, the “activity change, negative = inhibition” value is 3.79%.

As for `O=C1CC(Sc2ncn[nH]2)C(=O)N1c1ccccc1` (stereo not given), the Potency is 2.24 µM (active).

For `CCCCCCCC(=O)OC(CN1CCCCCC1)CN1CCCC1=O` (stereo not given), the “activity change, negative = inhibition” value is 1.81%.

Turning to `Cc1c(CCO)sc[n+]1CC(=O)OC12CC3CC(CC(C3)C1)C2`, the “activity change, negative = inhibition” value was 2.74%.

For the compound `Cn1c(CSCC(=O)Nc2ccccc2)nnc1SCc1ccccc1`, the “activity change, negative = inhibition” value was -1.73%.

As for `Cc1c(C)c(C)c2[nH]c(=S)[nH]c2c1C`, the “activity change, negative = inhibition” value is 5.54%.

On to `COC(=O)C1=C(C)OC(N)=C(C#N)C1c1cc(OC)ccc1OC` (stereo not given), for which the “activity change, negative = inhibition” value was 2.33%.

Consider `CCNc1nc(NCC)nc(N/N=C/c2ccc(O)c(OC)c2)n1`, for which the “activity change, negative = inhibition” value is -5.62%.

Regarding `CCOC(=O)NC(=O)/C(C#N)=C\c1ccccc1`, the “activity change, negative = inhibition” value was 8.09%.

Turning to `O=C(NCC(c1cccs1)N1CCOCC1)c1cc(-c2ccccn2)nc2ccccc12` (stereo not given), the “activity change, negative = inhibition” value is -21.6%.
